# Experimental data published in the supplement of paper PMC12645437, “Orthogonal IMiD-Degron Pairs Induce Selective Protein Degradation in Cells” (ACS Chemical Biology, 2025).
# The full ranking holds about 8,300 sequences; the median of “log2 fold change of degron read counts, EGFP-low vs EGFP+ sorted cells (limma voom), compound-induced degradation” is about -1.1, and the highest 2% start at about 3.2. This excerpt belongs to a sample that is enriched for the highest values.
# Molecular target: T1, CRBN, Q96SW2
# T1 chain: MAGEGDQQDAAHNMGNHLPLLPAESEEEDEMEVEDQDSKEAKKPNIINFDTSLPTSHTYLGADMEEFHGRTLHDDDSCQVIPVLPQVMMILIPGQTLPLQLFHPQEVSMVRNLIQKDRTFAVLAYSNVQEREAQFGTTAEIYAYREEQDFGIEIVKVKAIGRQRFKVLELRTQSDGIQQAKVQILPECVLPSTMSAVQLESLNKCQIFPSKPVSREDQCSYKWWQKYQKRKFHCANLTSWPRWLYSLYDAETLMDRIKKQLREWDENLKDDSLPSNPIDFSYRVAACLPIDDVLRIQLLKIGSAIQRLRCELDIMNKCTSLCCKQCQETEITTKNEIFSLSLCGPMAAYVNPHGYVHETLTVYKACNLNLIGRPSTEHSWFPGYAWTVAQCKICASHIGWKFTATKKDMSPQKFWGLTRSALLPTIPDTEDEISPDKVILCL
# Experiment: log2 fold change of degron read counts, EGFP-low vs EGFP+ sorted cells (limma voom), compound-induced degradation; higher = more compound-induced degradation of the degron-EGFP fusion; degrons are variants of IKZF1/3 zinc finger 2; compound dose not given here
# Details: Jurkat, 18 h
# [1] = compound: compound 19 (5-tert-butyl-thalidomide)
# [2] = compound: compound 22 (5-morpholino-thalidomide)
# [3] = compound: compound 33 (diphenyl IMiD analogue)
# 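Also: pooled lentiviral library of zinc finger degron-EGFP fusions in mCherry-positive Jurkat cells, FACS-sorted after compound exposure, with degron abundance counted by next-generation sequencing.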
sequence,measurement,setting,value
"FHCEICGRSFTQKGNLLRHIKL [46F_47H_49E_50I_52G_53R_54S_55F_67L_, Q9UKT9]",log2 fold change of degron read counts,[1],-1.49
same,log2 fold change of degron read counts,[2],-1.82
same,log2 fold change of degron read counts,[3],-0.909
same,log2 fold change of degron read counts,compound: thalidomide,-2.11
"FDCPICGALFTQKGNLLRHIKL [46F_47D_49P_50I_52G_53A_54L_55F_67L_, Q9UKT9]",log2 fold change of degron read counts,[1],-0.924
same,log2 fold change of degron read counts,[2],-0.888
same,log2 fold change of degron read counts,[3],1.62
same,log2 fold change of degron read counts,compound: thalidomide,0.905
"LHCEICGFTCTQKGNLLRHIKL [46L_47H_49E_50I_52G_53F_54T_55C_67L_, Q9UKT9]",log2 fold change of degron read counts,[1],2.89
same,log2 fold change of degron read counts,[2],2.93
same,log2 fold change of degron read counts,[3],2.43
same,log2 fold change of degron read counts,compound: thalidomide,2.43
"LNCEICGFTCTQKGNLLRHIKL [46L_47N_49E_50I_52G_53F_54T_55C_67L_, Q9UKT9]",log2 fold change of degron read counts,[1],1.73
same,log2 fold change of degron read counts,[2],0.624
same,log2 fold change of degron read counts,[3],-0.0341
same,log2 fold change of degron read counts,compound: thalidomide,0.396
"LFCEICGFTCTQKGNLLRHIKL [46L_47F_49E_50I_52G_53F_54T_55C_67L_, Q9UKT9]",log2 fold change of degron read counts,[1],3.64
same,log2 fold change of degron read counts,[2],3.67
same,log2 fold change of degron read counts,[3],2.59
same,log2 fold change of degron read counts,compound: thalidomide,2.56
"FQCNQCGHNFTQKGNLLRHIKL [46F_47Q_49N_50Q_52G_53H_54N_55F_67L_, Q9UKT9]",log2 fold change of degron read counts,[1],-2.53
same,log2 fold change of degron read counts,[2],-2.33
same,log2 fold change of degron read counts,[3],-2.93
same,log2 fold change of degron read counts,compound: thalidomide,-2.77
"FTCEQCGAYFTQKGNLLRHIKL [46F_47T_49E_50Q_52G_53A_54Y_55F_67L_, Q9UKT9]",log2 fold change of degron read counts,[1],-2.34
same,log2 fold change of degron read counts,[2],-1.73
same,log2 fold change of degron read counts,[3],0.185
same,log2 fold change of degron read counts,compound: thalidomide,-0.424
"FECEQCGAPFTQKGNLLRHIKL [46F_47E_49E_50Q_52G_53A_54P_55F_67L_, Q9UKT9]",log2 fold change of degron read counts,[1],-1.7
same,log2 fold change of degron read counts,[2],-3.27
same,log2 fold change of degron read counts,[3],-1.9
same,log2 fold change of degron read counts,compound: thalidomide,-1.5
"FNCPICGAPFTQKGNLLRHIKL [46F_47N_49P_50I_52G_53A_54P_55F_67L_, Q9UKT9]",log2 fold change of degron read counts,[1],3.48
same,log2 fold change of degron read counts,[2],3.2
same,log2 fold change of degron read counts,[3],1.92
same,log2 fold change of degron read counts,compound: thalidomide,2.43
"FFCPICGAMFTQKGNLLRHIKL [46F_47F_49P_50I_52G_53A_54M_55F_67L_, Q9UKT9]",log2 fold change of degron read counts,[1],2.56
same,log2 fold change of degron read counts,[2],2.36
same,log2 fold change of degron read counts,[3],1.76
same,log2 fold change of degron read counts,compound: thalidomide,0.179
"FKCPICGAPFTQKGNLLRHIKL [46F_47K_49P_50I_52G_53A_54P_55F_67L_, Q9UKT9]",log2 fold change of degron read counts,[1],2.55
same,log2 fold change of degron read counts,[2],2.24
same,log2 fold change of degron read counts,[3],-0.00355
same,log2 fold change of degron read counts,compound: thalidomide,2.87
"FNCPICGRPFTQKGNLLRHIKL [46F_47N_49P_50I_52G_53R_54P_55F_67L_, Q9UKT9]",log2 fold change of degron read counts,[1],1.49
same,log2 fold change of degron read counts,[2],0.628
same,log2 fold change of degron read counts,[3],0.167
same,log2 fold change of degron read counts,compound: thalidomide,1.01
"FNCPICGAMFTQKGNLLRHIKL [46F_47N_49P_50I_52G_53A_54M_55F_67L_, Q9UKT9]",log2 fold change of degron read counts,[1],1.73
same,log2 fold change of degron read counts,[2],0.564
same,log2 fold change of degron read counts,[3],0.719
same,log2 fold change of degron read counts,compound: thalidomide,0.478
"FSCPICGAPFTQKGNLLRHIKL [46F_47S_49P_50I_52G_53A_54P_55F_67L_, Q9UKT9]",log2 fold change of degron read counts,[1],3.29
same,log2 fold change of degron read counts,[2],2.92
same,log2 fold change of degron read counts,[3],2.02
same,log2 fold change of degron read counts,compound: thalidomide,2.62
"FFCPICGAPFTQKGNLLRHIKL [46F_47F_49P_50I_52G_53A_54P_55F_67L_, Q9UKT9]",log2 fold change of degron read counts,[1],3.92
same,log2 fold change of degron read counts,[2],3.44
same,log2 fold change of degron read counts,[3],2.55
same,log2 fold change of degron read counts,compound: thalidomide,2.09
"FRCPICGAPFTQKGNLLRHIKL [46F_47R_49P_50I_52G_53A_54P_55F_67L_, Q9UKT9]",log2 fold change of degron read counts,[1],3.44
same,log2 fold change of degron read counts,[2],3.76
same,log2 fold change of degron read counts,[3],3.04
same,log2 fold change of degron read counts,compound: thalidomide,3.53
"FFCPICGAFFTQKGNLLRHIKL [46F_47F_49P_50I_52G_53A_54F_55F_67L_, Q9UKT9]",log2 fold change of degron read counts,[1],2.73
same,log2 fold change of degron read counts,[2],2.52
same,log2 fold change of degron read counts,[3],1.71
same,log2 fold change of degron read counts,compound: thalidomide,0.267
"FECPICGAPFTQKGNLLRHIKL [46F_47E_49P_50I_52G_53A_54P_55F_67L_, Q9UKT9]",log2 fold change of degron read counts,[1],2.46
same,log2 fold change of degron read counts,[2],0.3
same,log2 fold change of degron read counts,[3],2.23
same,log2 fold change of degron read counts,compound: thalidomide,2.98
"FRCPQCGAPFTQKGNLLRHIKL [46F_47R_49P_50Q_52G_53A_54P_55F_67L_, Q9UKT9]",log2 fold change of degron read counts,[1],0.857
same,log2 fold change of degron read counts,[2],2.89
same,log2 fold change of degron read counts,[3],2.7
same,log2 fold change of degron read counts,compound: thalidomide,2.5
"FRCPICGADFTQKGNLLRHIKL [46F_47R_49P_50I_52G_53A_54D_55F_67L_, Q9UKT9]",log2 fold change of degron read counts,[1],-0.99
same,log2 fold change of degron read counts,[2],-0.254
same,log2 fold change of degron read counts,[3],1.92
same,log2 fold change of degron read counts,compound: thalidomide,1.51
"FYCEICGRMFTQKGNLLRHIKL [46F_47Y_49E_50I_52G_53R_54M_55F_67L_, Q9UKT9]",log2 fold change of degron read counts,[1],1.51
same,log2 fold change of degron read counts,[2],1.03
same,log2 fold change of degron read counts,[3],1.08
same,log2 fold change of degron read counts,compound: thalidomide,-0.729
"FWCPQCGATFTQKGNLLRHIKL [46F_47W_49P_50Q_52G_53A_54T_55F_67L_, Q9UKT9]",log2 fold change of degron read counts,[1],-0.373
same,log2 fold change of degron read counts,[2],1.49
same,log2 fold change of degron read counts,[3],0.797
same,log2 fold change of degron read counts,compound: thalidomide,-1.24
"FMCDQCGAAFTQKGNLLRHIKL [46F_47M_49D_50Q_52G_53A_54A_55F_67L_, Q9UKT9]",log2 fold change of degron read counts,[1],-1.96
same,log2 fold change of degron read counts,[2],-2.12
same,log2 fold change of degron read counts,[3],0.439
same,log2 fold change of degron read counts,compound: thalidomide,-2.32
"LYCNQCGFLCTQKGNLLRHIKL [46L_47Y_49N_50Q_52G_53F_54L_55C_67L_, Q9UKT9]",log2 fold change of degron read counts,[1],-1.29
same,log2 fold change of degron read counts,[2],-1.42
same,log2 fold change of degron read counts,[3],-1.67
same,log2 fold change of degron read counts,compound: thalidomide,-1.29
"FECEICGRSFTQKGNLLRHIKL [46F_47E_49E_50I_52G_53R_54S_55F_67L_, Q9UKT9]",log2 fold change of degron read counts,[1],-2.51
same,log2 fold change of degron read counts,[2],-3.16
same,log2 fold change of degron read counts,[3],-1.24
same,log2 fold change of degron read counts,compound: thalidomide,-1.32
"FNCEQCGAWFTQKGNLLRHIKL [46F_47N_49E_50Q_52G_53A_54W_55F_67L_, Q9UKT9]",log2 fold change of degron read counts,[1],-2.53
same,log2 fold change of degron read counts,[2],-2.58
same,log2 fold change of degron read counts,[3],-2.99
same,log2 fold change of degron read counts,compound: thalidomide,-2.13
"FLCDICGADFTQKGNLLRHIKL [46F_47L_49D_50I_52G_53A_54D_55F_67L_, Q9UKT9]",log2 fold change of degron read counts,[1],-2.36
same,log2 fold change of degron read counts,[2],-3.49
same,log2 fold change of degron read counts,[3],-2.12
same,log2 fold change of degron read counts,compound: thalidomide,-2.22
"FHCPICGRNFTQKGNLLRHIKL [46F_47H_49P_50I_52G_53R_54N_55F_67L_, Q9UKT9]",log2 fold change of degron read counts,[1],-0.818
same,log2 fold change of degron read counts,[2],-0.983
same,log2 fold change of degron read counts,[3],-0.208
same,log2 fold change of degron read counts,compound: thalidomide,-0.527
